Assay results as given in the OligoGym collection.
Note: reference of the scale not given here.

What follows are sequences tested against UNC5D (assay: pooled miR-30 sensor sort-seq; sequence = guide strand). Settings: shRNA.
For TTAGAAAAAACAACTTTCCGTA, the sensor-assay potency score (higher = more potent) was 0.101. Work on TACATTTGTTTATCAATCCTGA yielded a sensor-assay potency score (higher = more potent) of -0.0896. TTTGTGATGACACAGTACCCAC was tested, and the sensor-assay potency score (higher = more potent) was -1.26. TTAAAATGTATCAAACATCTAA showed a sensor-assay potency score (higher = more potent) of 0.16. For TACATTTCTATAGAAATCCTAT, the sensor-assay potency score (higher = more potent) was -0.569. TAGATCAACACGTGTCTCCTAG showed a sensor-assay potency score (higher = more potent) of 1.06. In the case of TAAATTAACTTTATGATGCTAC, the sensor-assay potency score (higher = more potent) is reported as -0.135. Work on TTGACAATAATCTTGTCTCATC yielded a sensor-assay potency score (higher = more potent) of -0.801. TTGTCCTACATCATAAGCCTTT was tested, and the sensor-assay potency score (higher = more potent) was -0.645. With TTAGTCTACCAGGACATCTTGT the sensor-assay potency score (higher = more potent) was -0.288.

What follows are sequences tested against UPK1A in the same assay as above. Settings: shRNA.
TAGAAGGTCAGCATCTGCTTGG gave a sensor-assay potency score (higher = more potent) of -0.08. With TAGGACGTGATGCAGGAGGCGC the sensor-assay potency score (higher = more potent) was -1.09. With TTGGACACCATGTAGTCACGGT the sensor-assay potency score (higher = more potent) was 0.419. TCTTGCTCAATCATGACGCGGT gave a sensor-assay potency score (higher = more potent) of 0.151. ATGGCTATCAGCATGACCGGGA gave a sensor-assay potency score (higher = more potent) of -0.114. Work on TACTGGTCGGCTGTCACCCATA yielded a sensor-assay potency score (higher = more potent) of -1.44. In the case of TAGCTGTCGATGGCGTGGCCGA, the sensor-assay potency score (higher = more potent) is reported as -1.49. TATGGTCTCAGCAAACAGGGAC was tested, and the sensor-assay potency score (higher = more potent) was -0.387. TAGCAGGCCCACCACAACTGGA was tested, and the sensor-assay potency score (higher = more potent) was -1.8. With TACGTGAGGACCATGGACCGGC the sensor-assay potency score (higher = more potent) was 0.148. Work on TTGGTGAACAGGTAGTCCATGT yielded a sensor-assay potency score (higher = more potent) of -0.409.

These sequences were tested against UQCRQ in the same assay as above. Settings: shRNA.
In the case of TATTGTGTCTTTGAGACACTAC, the sensor-assay potency score (higher = more potent) is reported as -0.42. TGCTCGAACGGTGACAAGCTGT showed a sensor-assay potency score (higher = more potent) of -0.735. TGGATCTCTCGAACTCTTCAGT showed a sensor-assay potency score (higher = more potent) of -0.739. Work on AACGGTGACAAGCTGTAGCTGA yielded a sensor-assay potency score (higher = more potent) of 0.0218. Sequence TAAAACACTACAAACTGCGGCA has a sensor-assay potency score (higher = more potent) of 0.151. TCGAACGGTGACAAGCTGTAGC showed a sensor-assay potency score (higher = more potent) of -0.337. TCCTTTAGTGAAGACGTGCGGA gave a sensor-assay potency score (higher = more potent) of -0.407. TGTAGCTGATCACATGCCGCAT gave a sensor-assay potency score (higher = more potent) of -0.74. Work on TTCTTCCTCTTGGATCTCTCGA yielded a sensor-assay potency score (higher = more potent) of -0.853. ATAAAACACTACAAACTGCGGC gave a sensor-assay potency score (higher = more potent) of 0.284. With TCGAACTCTTCAGTCCCCCATG the sensor-assay potency score (higher = more potent) was -1.13.

These sequences were tested against USO1 in the same assay as above. Settings: shRNA.
Sequence TAGCATTAGATGTAGATTGGTC has a sensor-assay potency score (higher = more potent) of 0.084. TATGATATAATCTCTATTGTTC showed a sensor-assay potency score (higher = more potent) of -0.231. TAGGATAGTACAAAGCTGCTGC showed a sensor-assay potency score (higher = more potent) of 0.88. TATATTATATAGTATGTCCAAA was tested, and the sensor-assay potency score (higher = more potent) was -1.01. TACACGAACAAGCTGTAGCATT was tested, and the sensor-assay potency score (higher = more potent) was -0.757. With TAAAATAATTTGTTGCACCTGA the sensor-assay potency score (higher = more potent) was 0.172. Work on TACCAATACACGAACAAGCTGT yielded a sensor-assay potency score (higher = more potent) of 0.107. TTTCTGATCTTGATCGGCCAAG showed a sensor-assay potency score (higher = more potent) of -1.48.
